This is one part of a sample in which hits are shown more often than they occur.
Tg IFNy HTS: T. gondii growth inhibition with IFN-gamma, primary screen, cell-based; Toxoplasma gondii growth in IFN-gamma-treated host cells; hits give low values; activity change, negative = inhibition, % (concentration not given with the values); AID 1259416, 2018; 69,000 compounds, 3.8% hits; in the data active = activity change below about -70%, passing the limit was not always enough;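 note: host cells are HeLa cells infected with Toxoplasma gondii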
* hit, by the source's call; ! = not confirmed by another sample.

Cc1ncsc1C(=O)N1CCCC1c1cccc(-n2ccnc2C(C)C)n1 (stereo unspecified) was read as Tg IFNy HTS -13.
For Cc1cccc(Nc2nc(C(=O)Nc3cccc(Cl)c3)nc3ccccc23)c1 the results were Tg IFNy HTS 30.
For Cc1ccc(-c2nc(C(=O)N3CCCC(C)C3)c3n2CCCCC3)cc1 (stereo unspecified) the results were Tg IFNy HTS -96*.
Screening CCOc1ccccc1C(=O)N1CCC(C(=O)NCCc2csc(-c3ccccc3)n2)CC1 returned Tg IFNy HTS 7.
CC(NC(=O)c1c(O)c2cccnc2n(-c2cccc(F)c2)c1=O)c1ccccc1 (stereo unspecified) was read as Tg IFNy HTS -109*.
For COc1ccccc1-c1ccc2c(c1)[C@@H]1[C@@H](CCN1S(=O)(=O)c1ccc(C)cc1)[C@H](CO)N2 the results were Tg IFNy HTS -78*.
`COc1cccc(Nc2nc(-c3ccncc3)nc3c2CN(C(=O)OC(C)(C)C)CC3)c1` gave Tg IFNy HTS -75*.
For O=c1[nH]c2ccccc2nc1/C=C/c1cccs1 the results were Tg IFNy HTS -8.
For Cc1ccc(-n2cc(CNCCN3CCNC3=O)c(-c3cccc(C)c3)n2)cc1 the results were Tg IFNy HTS -14.
`COc1ccc2c(c1)NC1(CCN(C(=O)Nc3ccc(C)c(C)c3)CC1)c1cccn1-2` gave Tg IFNy HTS 345.
CC(C)C[C@H](NC(=O)[C@H](CC(N)=O)NC(=O)[C@@H](NC(=O)[C@@H](N)CCC(=O)O)C(C)C)[C@@H](O)C[C@@H](C)C(=O)N[C@@H](C)C(=O)N[C@@H](CCC(=O)O)C(=O)N[C@@H](Cc1ccccc1)C(=O)O was read as Tg IFNy HTS 11.
`CCS(=O)(=O)N1CC2(CCN(C(=O)[C@H]3CCCO3)CC2)c2ccccc21` gave Tg IFNy HTS 2.
Screening Cc1ccc(CN(Cc2cccnc2)C2CC(C)(C)NC(C)(C)C2)s1 returned Tg IFNy HTS -23.
COc1ccc(C)cc1NC(=O)N1CCC2(CC1)NC(=O)c1ccc(F)cc1N2C was read as Tg IFNy HTS 21.
For COc1ccc(-c2cc(F)c(OC)c(F)c2)cn1 the results were Tg IFNy HTS -9.
Screening O=c1cc(O)c2ccccc2n1-c1ccccc1 returned Tg IFNy HTS 46.
Screening Cc1nc(OCC(=O)Nc2cccc(C)c2C)c2ccccc2n1 returned Tg IFNy HTS -16.
For CC(=O)Nc1ccc(-c2csc(N(C)c3ccc(O)cc3)n2)cc1 the results were Tg IFNy HTS 53.
For CC(C)Oc1ccc2c(=O)c(-c3ccccc3)coc2c1 the results were Tg IFNy HTS 431.
`O=C(c1ccc(Br)cc1)N1CCc2c([nH]c3ccccc23)C1c1ccccc1` (stereo unspecified) gave Tg IFNy HTS -48.
CNC(=S)Sc1ccc(F)cc1F was read as Tg IFNy HTS 38.
Screening O=C1CC2(CCN(C(=O)c3cccc(-c4ccccc4F)c3)CC2)CN1 returned Tg IFNy HTS 3.
`Cc1cc(C)c(Cn2nc(C(C)(C)C)cc2C(=O)Nc2ccc3c(c2)OCO3)c(C)c1` gave Tg IFNy HTS -99*.
CCc1cccc(NS(=O)(=O)c2cc3c4c(c2)CCN4C(=O)CC3)c1 was read as Tg IFNy HTS -81*.
Screening O=C(Cc1ccc2c(c1)OCO2)N1CCC(c2nc(-c3ccsc3)cc(=O)[nH]2)CC1 returned Tg IFNy HTS -80*.
Screening Cc1ccc(CN(C)C(=O)c2cc(-c3cnn(C)c3C)n[nH]2)o1 returned Tg IFNy HTS -15.
`CCN1C(=O)CCC2C1CCN2C(=O)c1ccc2[nH]ccc2c1` (stereo unspecified) gave Tg IFNy HTS 0.
CCn1ncc(-c2cc(C(=O)NCC(C)(C)c3ccccc3F)on2)c1C was read as Tg IFNy HTS 32.
O=C(c1ccn[nH]1)N1CCC2(CC(=O)N(c3ccccc3)C2)C1 (stereo unspecified) was read as Tg IFNy HTS -11.
Screening COc1cccc(-c2nc(Cn3nnc(C(=O)Nc4cccc(Cl)c4C)c3C)c(C)o2)c1OC returned Tg IFNy HTS -16.
Screening OC(c1cc(C(F)(F)F)nc2c(C(F)(F)F)cccc12)C1CCCCN1 (stereo unspecified) returned Tg IFNy HTS -80*.
Screening CC[C@H]1CN2CCc3cc(OC)c(OC)cc3C2C[C@@H]1CC1NCCc2cc(OC)c(OC)cc21 (stereo partly specified) returned Tg IFNy HTS -79*.
For Cc1cccc(CNC(=O)c2c(O)c3cccnc3n(-c3cccc(F)c3)c2=O)c1 the results were Tg IFNy HTS 46.
`CCOC(=O)c1nc(C)nc(Sc2ccc(Cl)cc2)c1C` gave Tg IFNy HTS 11.
`CC(=O)Nc1ccc(C)c(NC(=S)Nc2ccc(Cl)c(Cl)c2)c1` gave Tg IFNy HTS 23.
`CCOC(=O)N1CCN(C(=O)c2ccc(N3CCC(NCc4cccs4)CC3)cc2)CC1` gave Tg IFNy HTS -2.
Screening CCn1nc(NC(=O)Cc2coc3cc(C)ccc23)cc1C returned Tg IFNy HTS 37.
Screening Cc1noc(C)c1NC(=O)Nc1ccc2c(c1)C(=O)N([C@H](C)CO)C[C@H](C)[C@@H](CN(C)S(=O)(=O)c1cccs1)OCCCC[C@@H](C)O2 returned Tg IFNy HTS 157.

Compound activity as filed in PubChem.
